Test results reported in PubChem BioAssay (NCI).
This is part of a sample that, as a whole, favours compounds with a hit. Of some 83,000 tested, about 20% had one in any assay.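 Compound tested at a single concentration for 48 hours in 96-well plates; a percent growth value below 10 was scored as active.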 Active and inactive are the calls of the source.

Tests used:
Assay in all cases: NCI-60 one-dose screen, 48 h (100 = growth as untreated, 0 = no growth, -100 = all killed)
[1] = tested on: NCI-H23 lung; conditions: 10 µM unless noted
[2] = tested on: NCI-H226 lung; conditions: 10 µM unless noted
[3] = tested on: NCI-H322M lung; conditions: 10 µM unless noted
[4] = tested on: HOP-62 NSCLC; conditions: 10 µM unless noted
[5] = tested on: NCI-H460 lung; conditions: 10 µM unless noted
[6] = tested on: HOP-92 NSCLC; conditions: 10 µM
[7] = tested on: NCI-H522 lung; conditions: 10 µM unless noted
[8] = tested on: A549/ATCC NSCLC; conditions: 10 µM unless noted
[9] = tested on: 786-0 renal; conditions: 10 µM unless noted
[10] = tested on: COLO 205 colon; conditions: 10 µM unless noted
[11] = tested on: DU-145 prostate; conditions: 10 µM unless noted
[12] = tested on: K-562 leukemia; conditions: 10 µM unless noted
[13] = tested on: MALME-3M melanoma; conditions: 10 µM unless noted
[14] = tested on: MDA-MB-231 breast; conditions: 10 µM unless noted
[15] = tested on: SF-268 CNS; conditions: 10 µM unless noted
[16] = tested on: SF-295 CNS; conditions: 10 µM unless noted
[17] = tested on: SF-539 CNS; conditions: 10 µM unless noted
[18] = tested on: UACC-257 melanoma; conditions: 10 µM unless noted
[19] = tested on: RXF 393 renal; conditions: 10 µM unless noted

Measured: growth

COc1cc(C2N=C(NNc3ccccc3)NC(C)=C2C(C)=O)ccc1O (centres undefined)
inactive: [1] 96.7% | [2] 86.5% | [3] 88.1% | [4] 82% | [5] 106% | [6] 90.4% | [7] 78.5% | [8] 95.5% | [9] 102% | [10] 113% | [11] 108% | [12] 66.8% | [13] 106% | [14] 76.8% | [15] 86.3% | [16] 101% | [17] 98.7% | [18] 110%

CNC(=O)c1cc(-c2ccc(NS(=O)(=O)c3ccc(C)cc3)cc2)nc2cccnc12
inactive: [1] 103% | [2] 88.7% | [3] 110% | [4] 99.7% | [5] 107% | [6] 103% | [7] 91.6% | [8] 104% | [9] 110% | [10] 116% | [11] 113% | [12] 101% | [13] 101% | [14] 95% | [19] 133% | [15] 107% | [16] 108% | [17] 102% | [18] 105%

CCCCCc1ccc(S(=O)(=O)Nc2cc(-c3csc(NC(=O)CN4CCN(CCO)CC4)n3)ccc2OC)cc1
inactive: [1] 71.3% | [2] 82.9% | [3] 52.3% | [4] 78.7% | [6] 46.8% | [7] 45.7% | [8] 43.4% | [11] 49.1% | [14] 12.6% | [15] 59.8%
active: [5] -14% | [9] -51.5% | [10] -21.4% | [12] 2.84% | [13] -80.9% | [16] -23.1% | [17] -69.2% | [18] -31.4%

O=S(=O)(NCCCNc1nccc(-c2[nH]c(-c3ccccc3)nc2-c2ccc(Cl)c(O)c2)n1)c1ccc(Br)cc1
active: [13] 2.55% | [19] -6.2% | [16] 2.98%
inactive: [1] 46.1% | [2] 38.3% | [3] 58.4% | [4] 46.7% | [5] 22.3% | [6] 46% | [7] 26.6% | [8] 30.2% | [9] 53.4% | [10] 81.3% | [11] 47.7% | [12] 18.9% | [14] 43.4% | [15] 37.9% | [17] 46.7% | [18] 16.7%
